Screening results from PubChem BioAssay.
An excerpt weighted towards active compounds, which were near 8% of everything screened.
MARV entry inh = Marburg virus entry inhibition; Marburg virus pseudotyped entry inhibition, cell reporter; Potency, µM (doses to about 37.8 µM), inactives show top-dose activity change, negative = inhibition, most hits filed as inhibitors; hit rate 1.8% among 300,000; AID 540276; calls by dose curve; tested in HEK293 cells; note: potency is the fitted concentration of half-maximal effect; % is set by controls: 0 for no effect and ±100 for the full control effect
SARS PLpro yeast = inhibitors of SARS-CoV papain-like protease in yeast | S. cerevisiae expressing SARS-CoV PLpro, growth rescue | Potency, µM (doses to about 32.9 µM), inactives show top-dose activity, positive = growth rescue, usual class: activators | hit rate 0.19% among 330,000 | AID 485353; calls by dose curve; note: potency is the fitted concentration of half-maximal effect; 0% is about no effect; nearly all actives have a fitted effect of over 55% in size
Lassa entry inh = Lassa virus entry inhibition. Lassa virus pseudotype entry inhibition, cell reporter. Potency, µM (series often up to 37.9 µM), for inactives: at the top dose activity change, negative = inhibition, most hits filed as inhibitors. hit rate 1.2% among 300,000; calls by dose curve; tested in HEK293 cells; note: potency is the fitted concentration of half-maximal effect; % is set by controls: 0 for no effect and ±100 for the full control effect; nearly all actives have a fitted effect of over 50% in size
HCMV inh = human cytomegalovirus inhibition; HFF cells, HCMV-luciferase reporter, 72 h; stronger effect = lower value; activity change, negative = inhibition, % at 57.5 µM; hit rate 4.5% among 410,000; AID 1259415; in the data active = activity change below about -60%; inconclusive = no clear call, values can overlap the other calls; inactive = above about -39%; note: % is set by controls: 0 for no effect and ±100 for the full control effect
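Screen run at 2 compound doses on HFFs infected with reporter HCMV, MOI 1 PFU/cell. Luciferase activity from cell lysates at 72 h post infection gave inhibition relative to buffer-only and Salinomycin wells.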
FMDV antiviral = blocks foot and mouth disease virus; FMDV antiviral cell-based qHTS; Potency, µM (top dose mostly 57.9 µM), for inactives: top-dose activity change, negative = inhibition, most hits filed as inhibitors; hit rate 1.2% among 410,000; calls by dose curve; tested in HEK293T cells; note: read-out not given here; potency is the fitted concentration of half-maximal effect; % is set by controls: 0 for no effect and ±100 for the full control effect; nearly all actives have a fitted effect of over 45% in size
HCV inh = blocks hepatitis C virus. Huh7.5.1 HCVcc-Cre infection, luciferase reporter, 44 h. Potency, µM (series often up to 41.8 µM), for inactives: at the highest dose activity change, negative = inhibition, actives largely listed as inhibitors. hit rate 3.4% among 340,000. AID 651820; active = well fitted inhibition curve with a large enough effect; inconclusive = small, poorly fitted or top-dose-only effect, or another doubt; inactive = no such curve, though single readings can be large or run the other way; note: potency is the fitted concentration of half-maximal effect; % is set by controls: 0 for no effect and ±100 for the full control effect
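Infectious HCV cell culture screen: compound-treated cells (1,000/well, pre-plated 4 h) are infected with HCVcc-Cre at roughly 0.5 moi and grown 44 h. Infection is quantified by luciferase signal after 15 min substrate incubation at room temperature.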
The depositor's hits bear a star; [ ] = dose if it differs, or a comment.

CCCCOC(=O)c1ccc(Nc2ncnc3nc[nH]c23)cc1 was read as MARV entry inh 13%, SARS PLpro yeast 14%, Lassa entry inh 3%, HCMV inh 82, FMDV antiviral 38% and HCV inh 2%.
`Nc1nonc1-c1nc2cnccc2n1C1CCCCC1` gave Lassa entry inh -15%.
Screening Cc1cc(NC(=O)CN(c2cccc(C)c2C)S(=O)(=O)c2ccccc2)ccc1Br returned MARV entry inh inconclusive, Lassa entry inh inconclusive, HCMV inh -68* and FMDV antiviral inconclusive.
For Cc1ccc(-n2nc3c(=O)n(CC(=O)NC(C)CCc4ccccc4)nc(C)c3c2C)cc1 (stereo not given) the results were SARS PLpro yeast 1%, FMDV antiviral inconclusive and HCV inh 2.2µM*.
Screening CCOC(=O)N(C)c1c(CC)nc2c(OCc3ccc(Cl)cc3)cccn12 returned HCMV inh -89* and FMDV antiviral -16%.
COc1ccc(S(=O)(=O)c2cnc(SCC(=O)Nc3cc(F)ccc3C)[nH]c2=O)cc1Cl was read as MARV entry inh 1%[46.1 µM], Lassa entry inh -7%[46.1 µM], HCMV inh -11 and FMDV antiviral -12%.
COc1cccc(C2CC(c3c(-c4ccccc4)c4cc(Cl)ccc4[nH]c3=O)=NN2S(C)(=O)=O)c1OC (stereo not given) was read as MARV entry inh inconclusive, SARS PLpro yeast -6%, Lassa entry inh inconclusive, HCMV inh -6, FMDV antiviral inconclusive and HCV inh 11µM*.
`O=C(c1ccc(Br)cc1)N(C1=NCCCCS1)c1ccccc1` gave MARV entry inh -18%, SARS PLpro yeast 6%, Lassa entry inh inconclusive, HCMV inh -63*, FMDV antiviral inconclusive and HCV inh 8%.
`CC(C)Cn1c(=O)c(-[n+]2ccccc2)c([O-])c2ccccc21` gave MARV entry inh 1%[46.1 µM], SARS PLpro yeast 3%, Lassa entry inh -12%[46.1 µM], HCMV inh 4, FMDV antiviral -13% and HCV inh 2%.
Screening O=[N+]([O-])c1c(NCCCO)cc(SCc2ccco2)c2nonc12 returned MARV entry inh 2%, SARS PLpro yeast -8%, Lassa entry inh 0%, HCMV inh 50, FMDV antiviral 0% and HCV inh inconclusive.
Screening Cc1ccc(-c2cc[n+](Cc3ccccc3)cc2)cc1 returned MARV entry inh inconclusive, SARS PLpro yeast 0%, Lassa entry inh -20%, HCMV inh inconclusive, FMDV antiviral inconclusive and HCV inh inconclusive.
COc1cccc(C2C(C(=O)Nc3ccc(C)cc3C)=C(C)Nc3c(C(=O)Nc4cccc(C)c4)cnn32)c1OC (stereo not given) was read as Lassa entry inh -18%[46.1 µM], HCMV inh -8 and FMDV antiviral -7%.
Screening CCN(CC)S(=O)(=O)c1ccc(N2CCOCC2)c(NC(=O)c2cccc3c(=O)c(C)c(-c4ccccc4)oc23)c1 returned HCMV inh -8, FMDV antiviral inconclusive and HCV inh 8.9µM*.
Screening Cc1ccc(C(=O)NNC(=O)c2ccoc2C)s1 returned MARV entry inh -1%[46.1 µM], SARS PLpro yeast 1%, Lassa entry inh inconclusive, HCMV inh -98*, FMDV antiviral 44% and HCV inh -8%.
`COCCNC(=O)C1CCN(C(=O)c2cc3sccc3n2Cc2ccc(F)cc2)CC1` gave SARS PLpro yeast -3%, FMDV antiviral -29% and HCV inh inconclusive.
`Cc1ccc(NC(=S)/C(=C(\[O-])c2ccc(F)cc2)[n+]2ccccc2)cc1` gave MARV entry inh -19%[46.1 µM], SARS PLpro yeast -8%, Lassa entry inh 2%, HCMV inh -73*, FMDV antiviral 35% and HCV inh -11%.
Cc1ccccc1C(=O)O/N=C(\N)c1ccccc1 was read as MARV entry inh inconclusive, SARS PLpro yeast -9%, Lassa entry inh inconclusive, HCMV inh 85, FMDV antiviral 11µM* and HCV inh inconclusive.
O=C(NCCCN1CCCC1)c1ccc2c(c1)N(Cc1ccccc1F)C(=O)c1ccccc1S2=O (stereo not given) was read as SARS PLpro yeast 22%, HCMV inh -33, FMDV antiviral -14% and HCV inh -26%.
Screening COc1ccc2cc3cc(C(=O)NCCN4CCN(c5ccccc5F)CC4)oc3nc2c1 returned MARV entry inh 13µM*, SARS PLpro yeast 4%, Lassa entry inh inconclusive, HCMV inh -30, FMDV antiviral 18µM* and HCV inh inconclusive.
O=C(CCNS(=O)(=O)c1cccs1)Nc1nccs1 was read as MARV entry inh 15%, SARS PLpro yeast 7%, Lassa entry inh 1%, HCMV inh 80, FMDV antiviral -21% and HCV inh 1%.
